High-throughput results as filed in PubChem BioAssay.
The list is not random: actives were taken first. Their share in the collection is about 5.2%.
CR mimetic SO – reduction of superoxide in aged yeast, primary screen, HTS; S. cerevisiae aged cells, superoxide DHE fluorescence; active compounds read low; superoxide response (% of plate mean), % at 10 µM; actives 0.18% (n = 330,000); AID 2690, 2010;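 active = superoxide response under a set limit, about three screen SD below normal, cut at about 65% in these data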;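 note: yeast aged for seven days with compound at 30 °C before DHE staining; 100% = average MFI of all compound-treated wells on the plate with controls excluded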
PfM18AAP inh-1 – PfM18AAP inhibitors, malaria aminopeptidase, primary screen, biochemical, QFRET, recombinant enzyme; M18 aspartyl aminopeptidase (Plasmodium falciparum 3D7); H-Glu-NHMec fluorogenic cleavage; inhibition, % at 7.35 µM; actives 1.2% (n = 290,000);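 active = inhibition above the campaign mean inhibition over all tested compounds plus 3 SD, cut at about 28% in these data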;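 note: 0% = plate median of test compound wells and 100% = 2 mM ZnCl2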
CendR NRP1 mod – modulators of CendR peptide binding to NRP-1, primary screen, biochemical, fluorescence polarization, uHTS. Neuropilin-1 (Homo sapiens), O14786. FAM-RPARPAR peptide binding to NRP-1. inhibition, % at 25 µM. actives 0.85% (n = 360,000);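 active = inhibition or corrected inhibition above about 18%, plus a signal ratio from 0.5 to 1.5, limit read from the data, passing the limit was not always enough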
APOBEC3G inh – APOBEC3G DNA deaminase inhibitors, primary screen, biochemical, fluorescence, single-stranded DNA substrate, uHTS. DNA dC->dU-editing enzyme APOBEC-3G (Homo sapiens), Q9HC16. inhibition, % at 20 µM. actives 0.28% (n = 330,000). recombinant A3G, ssDNA deamination FAM/TAMRA fluorescence;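 active = inhibition of at least 40% at 20 µM, with no more than 30% in the related APOBEC3A deaminase screen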;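 note: plate controls were DMSO wells with A3G for no effect and wells lacking A3G enzyme for full effect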
ALR inh – inhibitors of human ALR sulfhydryl oxidase, primary screen, biochemical, H2O2 detection, HRP-luminol luminescence, single point | FAD-linked sulfhydryl oxidase ALR (Homo sapiens), P55789 | purified ALR, DTT oxidation | AID 485317, 2010 | actives 3.8% (n = 290,000) | inhibition, % (no concentration beside the values);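 active = mean replicate inhibition above about 79%, with every replicate also reaching it, limit read from the data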
APOBEC3A inh – APOBEC3A ssDNA deaminase inhibitors, primary screen, selectivity assay for APOBEC3G inhibitor project, biochemical, FAM/TAMRA oligo cleavage fluorescence; inhibition, % at 20 µM; DNA dC->dU-editing enzyme APOBEC-3A (Homo sapiens), P31941; AID 493011, 2011; recombinant A3A, FAM/TAMRA ssDNA deamination fluorescence; actives 0.41% (n = 330,000);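 active = at least 40% inhibition at 20 µM here, with at most 30% in a related deaminase screen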;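 note: plate controls were A3A with DMSO for no effect and wells lacking A3A enzyme for full effect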
Target sequence (P31941 whole entry, looked up): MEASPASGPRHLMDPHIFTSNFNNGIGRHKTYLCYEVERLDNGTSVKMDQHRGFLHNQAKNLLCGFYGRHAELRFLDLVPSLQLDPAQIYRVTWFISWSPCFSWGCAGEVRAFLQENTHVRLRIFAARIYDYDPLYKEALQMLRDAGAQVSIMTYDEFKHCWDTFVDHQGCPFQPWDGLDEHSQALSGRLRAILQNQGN
PfM18AAP inh-2 – PfM18AAP inhibitors, malaria aminopeptidase, confirmation, biochemical, QFRET, recombinant enzyme, triplicate. shares compounds with PfM18AAP inh-1. H-Glu-NHMec fluorogenic cleavage. inhibition, % at 7.35 µM. actives 28% (n = 2,400). AID 2170, 2009;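 active = mean inhibition over replicate wells above the hit cutoff set for the earlier primary screen, cut at about 29% in these data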;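 note: 0% = median of test compound wells and 100% = 2 mM ZnCl2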
CTSL1 counter – cathepsin L1 inhibitors, retest, confirmation, counter-screen for PFM18AAP inhibitor project, biochemical, QFRET, triplicate. shares compounds with PfM18AAP inh-1. purified cathepsin L1, Z-Leu-Arg-MCA fluorescence. inhibition, % at 5.96 µM. 2,400 tested, under 10 active;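 active = average inhibition across replicates above the hit cutoff set in the earlier primary screen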;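 note: 0% = median of test compound wells and 100% = Z-Phe-Ala-diazomethylketone 1 µM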
Target sequence (P07711 whole entry, looked up): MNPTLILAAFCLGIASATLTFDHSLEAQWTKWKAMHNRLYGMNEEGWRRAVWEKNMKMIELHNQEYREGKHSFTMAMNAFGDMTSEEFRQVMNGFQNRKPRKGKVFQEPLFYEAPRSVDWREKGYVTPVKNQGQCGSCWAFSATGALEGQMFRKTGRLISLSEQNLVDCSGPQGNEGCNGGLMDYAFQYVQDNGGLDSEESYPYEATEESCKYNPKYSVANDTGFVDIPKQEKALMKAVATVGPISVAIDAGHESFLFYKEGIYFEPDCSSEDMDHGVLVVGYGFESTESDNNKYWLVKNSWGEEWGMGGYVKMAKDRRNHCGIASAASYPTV
Active calls of the source: *.

Screening CCN(CC)c1ccc(N=Cc2c(O)n(-c3ccc(OC)cc3)c(=O)[nH]c2=O)cc1 returned CR mimetic SO 107.2, PfM18AAP inh-1 42.5*, CendR NRP1 mod 142.8, APOBEC3G inh -9.1, APOBEC3A inh -6.2, PfM18AAP inh-2 -35.5 and CTSL1 counter 1.4.
Screening N#C/C(=C(/O)c1ccc(S(=O)(=O)N(CCCl)CCCl)cc1)c1nc2ccccc2[nH]1 returned CR mimetic SO 101.3, PfM18AAP inh-1 2.1, CendR NRP1 mod 11.0, APOBEC3G inh -2.7 and APOBEC3A inh 2.4.
For O=C1NC(=O)C(=Cc2cc3c(cc2[N+](=O)[O-])OCO3)C(=O)N1 the results were CR mimetic SO 83.2, PfM18AAP inh-1 39.9*, CendR NRP1 mod -5.7, APOBEC3G inh -11.9, ALR inh 38.0, APOBEC3A inh 0.1, PfM18AAP inh-2 -39.0 and CTSL1 counter 0.4.
`Cc1[nH]c2ccccc2c1C(=O)C(=O)N1CCC2(CC1)OCCO2` gave CR mimetic SO 82.2, PfM18AAP inh-1 2.4, CendR NRP1 mod 7.6, APOBEC3G inh -15.8 and APOBEC3A inh 2.6.
Screening C=CCn1c(O)c(C(CC)=Nc2ccc(N(C)C)cc2)c(=O)[nH]c1=O returned CR mimetic SO 86.9, PfM18AAP inh-1 52.1*, CendR NRP1 mod 1.4, APOBEC3G inh 3.1, ALR inh 8.5, APOBEC3A inh -2.4, PfM18AAP inh-2 -28.2 and CTSL1 counter 0.3.
Cc1oc(-c2ccc(Cl)cc2)nc1CS(=O)CC(=O)N1CCC2(CC1)OCCO2 (stereo unspecified) was read as CR mimetic SO 102.0, PfM18AAP inh-1 7.6, CendR NRP1 mod 2.5, APOBEC3G inh -2.6, ALR inh 98.5* and APOBEC3A inh 0.5.
Screening Cc1nc2ccc(P(=O)(O)O)cc2s1 returned CR mimetic SO 91.6, PfM18AAP inh-1 49.5*, APOBEC3G inh -5.9, ALR inh -2.2, APOBEC3A inh 1.7, PfM18AAP inh-2 9.5 and CTSL1 counter 0.0.
Screening CCCCn1c(O)c(C=NCCCn2ccnc2)c(=O)[nH]c1=O returned CR mimetic SO 108.3, PfM18AAP inh-1 4.9, CendR NRP1 mod -30.6, APOBEC3G inh -4.4, ALR inh -0.4 and APOBEC3A inh 1.9.
`CC(C)c1ccc(N2C(=O)NC(=O)/C(=C/C=C/c3ccco3)C2=O)cc1` gave CR mimetic SO 114.3, PfM18AAP inh-1 23.3 and CendR NRP1 mod -176.6.
Screening C=CCn1c(O)c(C=Nc2ccc(N(CC)CC)cc2)c(=O)[nH]c1=O returned CR mimetic SO 84.0, PfM18AAP inh-1 50.1*, CendR NRP1 mod -38.0, APOBEC3G inh -6.2, ALR inh 22.1, APOBEC3A inh -3.3, PfM18AAP inh-2 -28.6 and CTSL1 counter 1.1.
Screening CCN1CCN(c2ccc(NC(C)=O)cc2Cl)CC1 returned CR mimetic SO 119.3, PfM18AAP inh-1 -5.0, CendR NRP1 mod 8.1, APOBEC3G inh -4.5, ALR inh -1.7 and APOBEC3A inh 0.5.
Screening Cc1ccc(NP(=O)(c2ccccc2)c2nc3ccccc3s2)cc1 (stereo unspecified) returned CR mimetic SO 106.9, PfM18AAP inh-1 -3.0, CendR NRP1 mod 7.7, APOBEC3G inh -6.2, ALR inh -12.2 and APOBEC3A inh -2.1.
Screening CCCNS(=O)(=O)c1ccc(OCC(=O)N2CCN(Cc3ccccc3)CC2)cc1 returned CR mimetic SO 97.1, PfM18AAP inh-1 -2.8, CendR NRP1 mod 10.9, APOBEC3G inh -6.1, ALR inh -1.3 and APOBEC3A inh -4.5.
CCC1C2Cc3ccc(O)cc3C1(CC)CCN2C (stereo unspecified) was read as CendR NRP1 mod 32.0*.
`NC1=C([N+](=O)[O-])C(c2ccc3c(c2)OCO3)c2c(c3ccccc3oc2=O)O1` (stereo unspecified) gave CR mimetic SO 114.3, PfM18AAP inh-1 0.3, APOBEC3G inh -6.0, ALR inh 44.6 and APOBEC3A inh -9.8.
`CN(CCCCC(=O)/C=N/O)Cc1ccccc1` (tested in a mixture with another compound) gave CR mimetic SO 94.0, PfM18AAP inh-1 -9.1, CendR NRP1 mod 12.9, APOBEC3G inh -5.2, ALR inh -1.1 and APOBEC3A inh 0.4.
For NN=C1C(Cl)=C(Cl)C(Cl)=C1Cl the results were CendR NRP1 mod 8.2.
`O=c1[nH]c(=O)n(-c2ccccc2F)c(O)c1/C=C1\C=Nc2ccccc21` gave CR mimetic SO 99.8, PfM18AAP inh-1 42.5*, CendR NRP1 mod -30.7, APOBEC3G inh -2.7, ALR inh 95.9*, APOBEC3A inh 0.3, PfM18AAP inh-2 40.8* and CTSL1 counter -1.5.
Screening O=C(O)CCn1cc(C=C2C(=O)NC(=S)NC2=O)c(-c2cccc(Cl)c2)n1 returned CR mimetic SO 128.0, PfM18AAP inh-1 -1.9, CendR NRP1 mod -32.6, APOBEC3G inh -10.9 and APOBEC3A inh 1.6.
COc1ccc(-c2cc(=Nc3cccc(C(=O)O)c3)c3cc(C)ccc3o2)cc1 was read as CR mimetic SO 105.2, PfM18AAP inh-1 9.1, CendR NRP1 mod 5.5, APOBEC3G inh -11.2, ALR inh 96.1* and APOBEC3A inh 0.5.
O=C(Cn1ncc2ccccc21)N1CCC2(CC1)OCCO2 was read as CR mimetic SO 75.2, PfM18AAP inh-1 -0.4, CendR NRP1 mod -6.0, APOBEC3G inh -2.4, ALR inh -3.9 and APOBEC3A inh 2.5.
